From PubChem
COUP-TFII inh – NR2F2 (human) inhibition, primary screen | P24468 | inhibition, % at 8.6 µM | HEK293T NGFI-A luciferase reporter, luminescence | 370,000 compounds, 0.7% hits;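 active = inhibition above a per-plate cutoff, mean inhibition of test wells between control levels plus 3 SD, cut at about 38% in these data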;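 note: cells cotransfected with COUP-TFII expression vector driving the NGFI-A reporter; 0% = median of COUP-TF2 test wells and 100% = reporter-only cells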
LRH-1 inv ag – NR5A2 inverse agonism in reporter assay; 360,000 compounds, 0.13% hits; inhibition, % at 3.6 µM; AID 602396; O00482; HEK293T StAR-luciferase reporter, LRH-1 transfected, 24 h;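 active = inhibition above the mean inhibition of all tested compounds plus 3 SD, cut at about 73% in these data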;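 note: 0% = DMSO wells and 100% = reporter-only cells lacking LRH-1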
Target sequence (O00482 whole entry, looked up): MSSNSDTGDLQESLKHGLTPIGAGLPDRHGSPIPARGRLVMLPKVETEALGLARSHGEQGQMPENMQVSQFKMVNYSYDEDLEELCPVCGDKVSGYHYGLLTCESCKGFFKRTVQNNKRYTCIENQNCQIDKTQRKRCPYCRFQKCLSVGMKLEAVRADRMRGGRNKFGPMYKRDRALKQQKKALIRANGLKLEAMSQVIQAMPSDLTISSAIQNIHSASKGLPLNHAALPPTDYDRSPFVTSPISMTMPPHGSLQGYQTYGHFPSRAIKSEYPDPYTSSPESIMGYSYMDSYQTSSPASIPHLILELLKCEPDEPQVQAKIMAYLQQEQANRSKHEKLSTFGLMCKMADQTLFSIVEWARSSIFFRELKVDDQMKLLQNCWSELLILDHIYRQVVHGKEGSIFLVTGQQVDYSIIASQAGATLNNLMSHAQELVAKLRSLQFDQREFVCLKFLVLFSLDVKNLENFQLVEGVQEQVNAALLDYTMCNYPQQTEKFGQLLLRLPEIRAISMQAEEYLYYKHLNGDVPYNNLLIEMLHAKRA
NCOA1 inh – inhibitors of human steroid receptor coactivator 1 (SRC1); 360,000 compounds, 0.12% hits; inhibition, % at 3.6 µM; Q15788; AID 588354; HEK293 GAL4-SRC1 luciferase reporter, luminescence;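 active = inhibition above the campaign mean plus 3 SD, with each screening campaign given its own cutoff, cut at about 60% in these data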;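 note: 0% = DMSO treated cells and 100% = gossypol at 36 µM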
NCOA2 inhibitor – human SRC2 (NCOA2) inhibition | 370,000 compounds, 0.17% hits | Q15596 | AID 651957 | HEK293 GAL4-SRC2 luciferase reporter, luminescence | inhibition, % at 9 µM;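 active = inhibition above the mean inhibition of all tested compounds plus 3 SD, set per campaign, cut at about 52% in these data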;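 note: 0% = DMSO treated cells and 100% = cells given Gossypol at 36 µM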
SRC3 inh – inhibits human SRC3 coactivator. HEK293 GAL4-SRC3 luciferase reporter, luminescence. inhibition, % at 3.6 µM. 360,000 compounds, 0.17% hits. AID 588352;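 active = inhibition above a per-campaign cutoff, the mean of all compounds plus 3 SD, cut at about 60% in these data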;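 note: 0% = DMSO-treated cells and 100% = gossypol-treated cells at 36 µM; higher means less SRC3-driven luciferase light from the GAL4 reporter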
VP16 Luc counter – VP16 inhibition counter-screen for COUP-TFII; shares compounds with COUP-TFII inh; HEK293 Gal4-VP16 luciferase reporter, luminescence; inhibition, % at 8.5 µM; 2,500 compounds, 25% hits; in the data active = inhibition above about 13%
COUP-TFII conf – COUP-TFII (NR2F2) inhibition, confirmation assay. HEK293 NGFI-A luciferase reporter, luminescence. shares compounds with COUP-TFII inh. inhibition, % at 8.5 µM. 2,500 compounds, 45% hits;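 active = mean inhibition over three repeats above a set limit taken from the earlier primary screen, cut at about 38% in these data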;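 note: 100% = cells given the luciferase reporter alone without the COUP-TF2 vector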
Active calls of the source: *. Shown are actives, neighbours in structure and some others; about 0.84% of the full set was active somewhere.

How did COc1cc(-c2cnc3c(NC=O)cc(-c4ccc(N5CCN(C)CC5)cc4)cn23)cc(OC)c1OC do in these assays?
COUP-TFII inh: -88.1; LRH-1 inv ag: -72.2; NCOA1 inh: -62.6; NCOA2 inhibitor: -24.9; SRC3 inh: -85.5

How did COc1ccc(Cn2c(C)cc(O)cc2=O)cc1 do in these assays?
COUP-TFII inh: 9.1; NCOA2 inhibitor: 7.2

Results for O=C(Nc1ccc(Oc2cccnc2)nc1)c1ccc(C(F)(F)F)cc1 ?
COUP-TFII inh: 66.0*; LRH-1 inv ag: 28.8; NCOA1 inh: 22.8; NCOA2 inhibitor: 27.9; SRC3 inh: 40.0; VP16 Luc counter: 2.2; COUP-TFII conf: 38.5*

How did Nc1ccc(Oc2cccc(Oc3ccc(N)cc3)c2)cc1 do in these assays?
COUP-TFII inh: 76.7*; LRH-1 inv ag: 66.6; NCOA1 inh: 43.6; NCOA2 inhibitor: 85.7*; SRC3 inh: 44.3; VP16 Luc counter: 76.9*; COUP-TFII conf: 74.3*

Results for O=C(COc1ccccc1)Nc1nc(-c2ccc(S(=O)(=O)N3CCOCC3)cc2)cs1 ?
COUP-TFII inh: 15.1; LRH-1 inv ag: 16.5; NCOA1 inh: 8.0; NCOA2 inhibitor: 21.0; SRC3 inh: -5.8

What do the screens show for `Cc1cccc(Oc2ccc(N)cc2)c1`?
COUP-TFII inh: 13.2; LRH-1 inv ag: -10.7; NCOA1 inh: -103.8; NCOA2 inhibitor: -15.3; SRC3 inh: -9.2

How did O=C(CCc1c[nH]c2ccccc12)Nc1ccc(Nc2ccccc2)cc1 do in these assays?
COUP-TFII inh: 4.3; NCOA2 inhibitor: 14.8

Results for Cc1ccc(C(=O)NC2CCCc3c2cnn3-c2ccc(F)cc2F)cn1 (centres undefined) ?
COUP-TFII inh: 56.1*; LRH-1 inv ag: 25.6; NCOA1 inh: 25.8; NCOA2 inhibitor: 29.1; SRC3 inh: -9.4; VP16 Luc counter: 5.2; COUP-TFII conf: 59.4*

How did Cc1ccc(C(Nc2ccccc2)c2ccc3ccc(C)nc3c2O)c(C)c1 (centres undefined) do in these assays?
COUP-TFII inh: -5.0; NCOA2 inhibitor: -20.1

Results for Cc1cc(NC2CCCCC2)nc(NCc2ccccc2)n1 ?
COUP-TFII inh: 52.4*; LRH-1 inv ag: 5.1; NCOA1 inh: 16.9; NCOA2 inhibitor: -21.8; SRC3 inh: 32.9; VP16 Luc counter: -2.0; COUP-TFII conf: 18.9

What do the screens show for `Cc1cc2cc(CN(Cc3ccco3)S(=O)(=O)c3c(C)ccc4nsnc34)c(=O)[nH]c2cc1C`?
COUP-TFII inh: -10.6; LRH-1 inv ag: 9.5; NCOA1 inh: 3.0; NCOA2 inhibitor: 4.8; SRC3 inh: 27.5

What do the screens show for `COC(=O)[C@]1(CC(C)C)NC=C(C(=O)c2ccccc2)[C@@H]1c1cccs1`?
COUP-TFII inh: 3.7; NCOA2 inhibitor: -19.9

Results for c1ccc2c(c1)ccc1ccccc12 ?
COUP-TFII inh: -5.7; LRH-1 inv ag: -9.8; NCOA1 inh: -12.0; NCOA2 inhibitor: 8.1; SRC3 inh: -8.4

Results for CC1(C)CC2CC(C)(CN2S(=O)(=O)c2ccc(C(=O)Nc3cccc(S(=O)(=O)N4CCOCC4)c3)cc2)C1 (centres undefined) ?
COUP-TFII inh: 68.4*; LRH-1 inv ag: 43.8; NCOA1 inh: 7.5; NCOA2 inhibitor: 20.2; SRC3 inh: 23.7; VP16 Luc counter: 0.5; COUP-TFII conf: 62.8*

What do the screens show for `Cc1cc(C)cc(Oc2ccc(N)cc2)c1`?
COUP-TFII inh: 50.7*; LRH-1 inv ag: 32.2; NCOA1 inh: -17.4; NCOA2 inhibitor: 24.4; SRC3 inh: 5.4; VP16 Luc counter: 19.6*; COUP-TFII conf: 24.3

How did CC(=O)Nc1cccc(NC(=O)C2CC(=O)N(CCc3ccc(F)cc3)C2)c1 (centres undefined) do in these assays?
COUP-TFII inh: -9.2; LRH-1 inv ag: 8.1; NCOA1 inh: 18.3; NCOA2 inhibitor: -17.2; SRC3 inh: 8.4

Results for CC(=O)N1C[C@H]2CON(C)[C@H]2C[C@H]1c1cccc(-c2ccccc2C)c1 ?
COUP-TFII inh: 78.4*; LRH-1 inv ag: -15.1; NCOA1 inh: -14.3; NCOA2 inhibitor: -11.6; SRC3 inh: -15.8; VP16 Luc counter: -10.9; COUP-TFII conf: -5.4

How did CC12CCC(=O)C=C1CCC1C2CCC2(C)C(c3csc(N)n3)CCC12 (centres undefined) do in these assays?
COUP-TFII inh: 56.9*; LRH-1 inv ag: 27.4; NCOA1 inh: 23.5; NCOA2 inhibitor: 37.5; SRC3 inh: 19.2; VP16 Luc counter: 9.5; COUP-TFII conf: 44.8*

Results for CCC(CC)NC(=O)Nc1cccc(C)c1C ?
COUP-TFII inh: -6.5; LRH-1 inv ag: 1.5; NCOA1 inh: 5.6; NCOA2 inhibitor: 9.9; SRC3 inh: 16.8

How did O=C(CCc1ccc(S(=O)(=O)N2CCOCC2)cc1)Nc1nc(COc2ccccc2)cs1 do in these assays?
COUP-TFII inh: 39.4*; LRH-1 inv ag: 14.3; NCOA1 inh: 5.0; NCOA2 inhibitor: 12.3; SRC3 inh: 11.3; VP16 Luc counter: -2.2; COUP-TFII conf: 17.5

Results for COC(=O)c1ccc(N2C(c3cc(OC)cc(OC)c3)=Cc3ccc(OC)cc3C2CC(=O)c2ccco2)cc1 (centres undefined) ?
COUP-TFII inh: 2.1; LRH-1 inv ag: 8.9; NCOA2 inhibitor: 12.9

Results for CCc1ccc(NC(=O)C2CCN(S(=O)(=O)c3ccc4c(c3)NC(=O)C(C)S4)CC2)cc1 (centres undefined) ?
COUP-TFII inh: 58.3*; LRH-1 inv ag: -8.1; NCOA1 inh: 1.2; NCOA2 inhibitor: 17.2; SRC3 inh: 3.4; VP16 Luc counter: 7.9; COUP-TFII conf: 39.5*

What do the screens show for `FC(F)(F)c1cnc(NNC(=S)Nc2ccccc2Cl)c(Cl)c1`?
COUP-TFII inh: 41.6*; LRH-1 inv ag: 6.6; NCOA1 inh: 5.9; NCOA2 inhibitor: -11.5; SRC3 inh: 30.0; VP16 Luc counter: 17.6*; COUP-TFII conf: 13.7

Results for O=S(=O)(c1ccccc1)N1CCC(O)(CSc2ccc(F)cc2)CC1 ?
COUP-TFII inh: 40.5*; LRH-1 inv ag: 27.5; NCOA1 inh: 11.7; NCOA2 inhibitor: 34.9; SRC3 inh: 22.8; VP16 Luc counter: 2.1; COUP-TFII conf: 27.0

How did Cc1cc(N2CCN(C(=O)OC(C)(C)C)C[C@@H]2C)ccc1N1CCN(Cc2ccccc2)[C@H](C)C1 do in these assays?
COUP-TFII inh: 23.5; NCOA2 inhibitor: 19.0
